Source: PubChem BioAssay (NCATS)

Target: Lysosomal acid glucosylceramidase (Homo sapiens) (UniProt P04062)
Test: Glucocerebrosidase-p2 (AID 348)
Conditions: purified GBA, blue fluorogenic substrate, 40 min; in the data active = potency below about 10 µM; inactive = the rest
Outline: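 Normal human glucocerebrosidase (0.2 nM) with blue fluorogenic substrate (80 uM final) in citrate/phosphate pH 5.9 with 10mM sodium taurocholate, 0.01% tween-20; 40 min RT, NaOH/glycine stop; fluorescence Ex 365/Em 440; AC50 from a titration from 0.6 nM upwards.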
Potency is the fitted concentration of half-maximal effect.

Lysosomal acid glucosylceramidase (Homo sapiens), sequence (P04062 whole entry, looked up): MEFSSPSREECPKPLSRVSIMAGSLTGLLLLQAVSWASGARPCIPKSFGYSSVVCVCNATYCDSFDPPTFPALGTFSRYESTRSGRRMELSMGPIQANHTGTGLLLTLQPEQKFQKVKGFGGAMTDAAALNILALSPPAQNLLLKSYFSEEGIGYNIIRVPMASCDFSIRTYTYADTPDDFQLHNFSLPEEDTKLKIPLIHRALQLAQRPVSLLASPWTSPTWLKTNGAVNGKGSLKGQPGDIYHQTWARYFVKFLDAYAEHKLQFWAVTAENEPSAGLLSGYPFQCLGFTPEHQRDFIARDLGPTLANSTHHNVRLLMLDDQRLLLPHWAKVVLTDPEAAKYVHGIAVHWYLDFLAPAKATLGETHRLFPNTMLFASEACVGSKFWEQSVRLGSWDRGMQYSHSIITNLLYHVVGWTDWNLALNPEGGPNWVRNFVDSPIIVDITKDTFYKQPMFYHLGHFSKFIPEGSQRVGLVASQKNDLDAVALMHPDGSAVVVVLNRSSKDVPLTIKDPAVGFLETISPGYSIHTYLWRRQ

Potency, inactive:
O=C(c1ccncc1)N1CCC2(CCCN(c3ncccn3)C2)CC1 > 11.4 µM, Cn1c(=O)c(-c2cc(F)cc(F)c2)nc2cnc(Oc3cccc(Cl)c3)nc21 > 11.4 µM, O=C(c1cnccn1)N1CCC2(CCCN(c3ccncc3)C2)CC1 > 11.4 µM, COc1ccc(Oc2ncc3ncc(=O)n(Cc4cccc(OC)c4)c3n2)cc1 > 11.4 µM, O=C(Oc1ccccc1)N1CCC[C@@]2(CCN(c3ccccc3)C2)C1 > 11.4 µM, O=C(c1csnn1)N1CCC[C@@]2(CCN(c3ccccc3)C2)C1 > 11.4 µM, N#CCCn1c(=O)cnc2cnc(Nc3ccccc3)nc21 > 11.4 µM, O=C(c1ccco1)N1CCC2(CC1)CCN(c1ccccn1)CC2 > 11.4 µM, O=C(c1cccc(F)c1)N1CCC2(CC1)CCN(c1ccccn1)CC2 > 11.4 µM, O=c1c(CCc2ccccc2)nc2cnc(Nc3ccccc3)nc2n1Cc1cccs1 > 11.4 µM, O=C(c1cnccn1)N1CCC2(CC1)CCN(c1cccc(-c3ccccc3)c1)CC2 > 11.4 µM, CCNc1ncc2nc(-c3cccs3)c(=O)n(-c3ccc(OC)cc3)c2n1 > 11.4 µM, CC(=O)N1CCC2(CCN(Cc3ccc(C#N)cc3)CC2)CC1 > 11.4 µM, COc1ccc(C(=O)N2CCC3(CCCN(Cc4nccs4)C3)CC2)cc1 > 11.4 µM, Cc1cccc(CNc2cc(-c3ccccc3C)ncn2)c1 > 11.4 µM, N#Cc1ccc(CN2CCC3(CC2)CCN(C(=O)c2cnccn2)CC3)cc1 > 11.4 µM, O=C(Nc1ccccc1)N1CCCC2(CCN(C(=O)c3cccc(F)c3)CC2)C1 > 11.4 µM, O=c1c(-c2ccc(F)c(F)c2)nc2cncnc2n1Cc1ccccc1 > 11.4 µM, COc1ccc(C(=O)N2CCC3(CCCN(c4ccccc4)C3)CC2)cc1 > 11.4 µM, Cn1cccc1C(=O)N1CCC2(CCCN(Cc3nccs3)C2)CC1 > 11.4 µM, O=C(c1ccncc1)N1CCC2(CCN(Cc3cc(C(F)(F)F)cc(C(F)(F)F)c3)CC2)CC1 > 11.4 µM, N#CCCn1c(=O)c(-c2cccs2)nc2cnc(Oc3ccccc3)nc21 > 11.4 µM, O=C(c1cnccn1)N1CCC2(CC1)CN(Cc1ccccc1)C2 > 11.4 µM, O=C(c1csnn1)N1CCC2(CCCN(c3ccccn3)C2)CC1 > 11.4 µM, CN(C)Cc1ccccc1-c1cncnc1Nc1ccc(F)cc1 > 11.4 µM, N#Cc1cccc(NC(=O)N2CC3(CCN(C(=O)c4cnccn4)CC3)C2)c1 > 11.4 µM, O=C(Oc1ccccc1)N1CCC2(CC1)CCN(c1ccccn1)CC2 > 11.4 µM, COCCn1c(=O)c(-c2ccc(OC)cc2)nc2cnc(Nc3ccccc3)nc21 > 11.4 µM, COc1cccc(Cn2c(=O)c(-c3cccc(F)c3)nc3cncnc32)c1 > 11.4 µM, c1cncc(-c2nc(NCCN3CCOCC3)c3ccccc3n2)c1 > 11.4 µM, O=S(=O)(c1ccccc1)N1CCC2(CCCN(Cc3ccccc3)C2)CC1 > 11.4 µM, Cn1cccc1C(=O)N1CCC[C@@]2(CCN(c3cccc(-c4ccccc4)c3)C2)C1 > 11.4 µM, COCCn1c(=O)c(-c2cccs2)nc2cnc(OCc3ccccc3)nc21 > 11.4 µM, O=C(c1ccco1)N1CCC2(CCCN(c3cccc(-c4ccccc4)c3)C2)CC1 > 11.4 µM, N#Cc1ccc(CN2CCCC3(CCN(C(=O)c4cnccn4)CC3)C2)cc1 > 11.4 µM, N#Cc1cccc(NC(=O)N2CCCC3(CCN(C(=O)c4ccncc4)CC3)C2)c1 > 11.4 µM, O=C(c1ccncc1)N1CCC[C@@]2(CCN(Cc3cc(C(F)(F)F)cc(C(F)(F)F)c3)C2)C1 > 11.4 µM, Cc1noc(C)c1C(=O)N1CCC2(CC1)CCN(C(c1ccccc1)c1ccccc1)CC2 > 11.4 µM, COc1ccc(C(=O)N2CCC3(CCCN(c4ccc(-c5ccccc5)cc4)C3)CC2)cc1 > 11.4 µM
